The target in test [1] is Glutathione peroxidase 1 (Homo sapiens) (UniProt P07203). As to the kind of experiment: Primary qHTS Assay for Inhibitors of Recombinant Selenoprotein Glutathione Peroxidase 1 (GPX1) (AID 1845191). Also: nearly all actives have a fitted effect of over 65% in size. As to activity, negative = inhibition: % is scaled to controls: 0 for no effect and ±100 for the full control effect. The gist of the method: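 GR-coupled assay: compounds preincubated 30 min at room temperature with GPX1, then reaction started with CHP; final 10 nM GPX1, 1 mM GSH, 0.5 mM CHP, 0.5 mM NADPH, 100 nM GR, 0.01% BSA, pH 7.5 Tris buffer. NADPH fluorescence (340/450 nm) read at 0 and 15 min.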
Sequence of Glutathione peroxidase 1 (Homo sapiens) (P07203 whole entry, looked up): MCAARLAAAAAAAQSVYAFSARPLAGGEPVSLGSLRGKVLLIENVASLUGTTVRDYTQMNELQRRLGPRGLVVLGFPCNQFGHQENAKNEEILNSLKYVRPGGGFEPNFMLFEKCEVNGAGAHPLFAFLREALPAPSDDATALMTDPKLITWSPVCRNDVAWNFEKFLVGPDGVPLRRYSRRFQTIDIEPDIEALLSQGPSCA

The target in test [2] is Phospholipid hydroperoxide glutathione peroxidase GPX4 (Homo sapiens) (UniProt P36969). As to the kind of experiment: Primary qHTS Assay for Inhibitors of Recombinant Selenoprotein Glutathione Peroxidase 4 (GPX4) (AID 1845192). Also: nearly all actives have a fitted effect of over 65% in size. Also: potency is read from the fitted curve at half-maximal effect. As to activity change, negative = inhibition: % is scaled to controls: 0 for no effect and ±100 for the full control effect. The gist of the method:
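GR-coupled assay: recombinant GPX4 preincubated 30 min with compound at room temperature; final 200 nM GPX4, 1 mM GSH, 0.5 mM cumene hydroperoxide, 0.5 mM NADPH, 100 nM GR, 0.01% BSA, pH 7.5 Tris. NADPH fluorescence (340/450 nm) read at 0 and 15 min.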

The target in test [3] is Catechol O-methyltransferase (Homo sapiens) (UniProt P21964). As to the kind of experiment: Confirmatory Screen for Target Class Profiling of Small Molecule Inhibitors of Methyltransferases (AID 1745852). As to activity change, negative = inhibition: % is scaled to controls: 0 for no effect and ±100 for the full control effect. Conditions: MTase-Glo luminescence, SAH detection, recombinant enzyme; measured here: COMT max response; stronger effect = lower value.
Sequence of Catechol O-methyltransferase (Homo sapiens) (P21964 whole entry, looked up): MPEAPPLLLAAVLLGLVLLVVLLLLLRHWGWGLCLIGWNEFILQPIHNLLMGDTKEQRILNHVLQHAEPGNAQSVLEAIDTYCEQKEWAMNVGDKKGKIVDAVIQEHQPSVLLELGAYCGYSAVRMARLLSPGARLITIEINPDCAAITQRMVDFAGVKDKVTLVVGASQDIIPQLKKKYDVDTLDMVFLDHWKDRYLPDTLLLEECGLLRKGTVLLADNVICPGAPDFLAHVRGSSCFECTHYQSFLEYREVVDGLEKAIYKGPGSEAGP
Test [4] addresses Guanidinoacetate N-methyltransferase (Homo sapiens) (UniProt Q14353). Described as above. To be noted: activity change, negative = inhibition: at 57.3 µM (top of the series) unless noted.
Test [5] addresses Nicotinamide N-methyltransferase (Homo sapiens) (UniProt P40261). Described as above. Conditions: MTase-Glo luminescence, SAH detection, recombinant enzyme; measured here: NNMT max response; stronger effect = lower value.
In test [6] the target is Phenylethanolamine N-methyltransferase (Homo sapiens) (UniProt P11086). The test is described as above. Conditions: MTase-Glo luminescence, SAH detection, recombinant enzyme; measured here: PNMT max response; stronger effect = lower value.
Sequence of Phenylethanolamine N-methyltransferase (Homo sapiens) (P11086 whole entry, looked up): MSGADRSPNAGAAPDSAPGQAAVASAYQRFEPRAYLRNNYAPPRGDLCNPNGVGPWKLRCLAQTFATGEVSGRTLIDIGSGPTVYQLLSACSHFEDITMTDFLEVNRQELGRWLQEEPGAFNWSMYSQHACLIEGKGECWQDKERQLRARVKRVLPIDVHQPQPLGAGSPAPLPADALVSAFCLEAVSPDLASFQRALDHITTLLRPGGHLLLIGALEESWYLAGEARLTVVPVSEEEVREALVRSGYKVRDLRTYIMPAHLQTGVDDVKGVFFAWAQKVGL
For test [7], the target named is Luciferin 4-monooxygenase (Photinus pyralis) (UniProt P08659). As to the kind of experiment: Primary firefly luciferase (FLuc) qHTS assay for identification of artifact compounds. (AID 1845220). Also: nearly all actives have a fitted effect of over 60% in size.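 As to activity change, negative = inhibition: plate controls were DMSO vehicle for no effect and no enzyme for full effect.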 In a few lines:
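D-luciferin and ATP (10 uM each, final) in Tris acetate buffer pH 7.6 were incubated with compounds for 15 min at room temperature. The reaction was started with 10 nM Photinus pyralis luciferase and luminescence read after 5 min. Percent inhibition was fitted to a 4-parameter Hill equation.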
A general note: Quantitative high-throughput screening tests each substance at several concentrations.

For test [8], the system named is Nanoluciferase (engineered Oplophorus gracilirostris luciferase). As to the kind of experiment: Primary Nanoluciferase (NLuc) qHTS assay for identification of artifact compounds. (AID 1845222).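 Also: 0% = DMSO and -100% = no enzyme.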 The gist of the method: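 Diluted conditioned medium from NLuc-expressing S16 cells treated with compounds for 15 min at room temperature, then Nano-Glo substrate added; luminescence read after 5 min. Percent inhibition versus no-enzyme and DMSO controls fitted to 4-parameter Hill equation.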

Test [9] in a line: Primary redox qHTS assay for identification of artifact compounds. (AID 1845223).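 Also: 0% = DMSO and 100% = reference compound.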 The gist of the method:
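Amplex Red (25 uM) and HRP (250 mU/mL) in HBSS, with compounds for 15 min, then 250 uM DTT for 30 min, room temperature, dark. Fluorescence 525/598 nm read; normalized to DMSO and 10 uM DA3003; Hill fit.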

Test [10] can be described thus: HepG2 viability counterscreen (readout 2: ATP content) against the NCATS DSHEA and TCM libraries (AID 1794840).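 Also: HepG2 cells exposed to substances for about 24 h; 0% is about no effect.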 In a few lines:
(§1)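 HepG2 cells (1,000 cells/well) attached ~4 h, then treated ~24 h at 37C with substances. Protease activity read by GF-AFC (25 uM final, 30 min, Ex/Em 380/510 nm); ATP content then by CellTiter-Glo luminescence.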

Test [11] is described as follows: HepG2 viability counterscreen (readout 1: protease activity) against the NCATS DSHEA and TCM libraries (AID 1794841).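 Also: cells exposed to compounds for about 24 h before the protease read; 0% is about no effect.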 In a few lines:
as §1
In general terms: The purpose of a counterscreen is to sort out artefacts and off-target activity.

Test [12] is described as follows: Primary fluorescence-based thiol-reactive (MSTI) qHTS assay for identification of artifact compounds. (AID 1845221). Also: nearly all actives have a fitted effect of over 65% in size. Also: potency is read from the fitted curve at half-maximal effect.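 As to activity change, negative = thiol reactive: thiol-reactive compounds lower the probe fluorescence signal.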 In a few lines:
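A multi-concentration qHTS design tested compounds against 4 uM MSTI, pH 7.4 phosphate-buffered saline. Plates were protected from light for 1 h at room temperature before imaging fluorescence.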

Test [13] in a line: NCATS anti-infectives library activity on the primary C. elegans qHTS viability assay (AID 1745855; calls by dose curve). To be noted: C. elegans worm area imaging, day 7; at 41.8 µM (top of the series). The gist of the method: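 Viability read-out is GFP fluorescence of PE254-GFP-FLuc C. elegans, measured by laser cytometry (488 nm) at day 0, 3 and 7. Ten L1 worms per well were incubated 7 days at 21 °C with compounds and bacterial capsules in S medium.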

Test [14] in a line: Viability counterscreen for antagonist of constitutive androstane receptor (CAR) against the NCATS DSHEA and TCM libraries (AID 1794837).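 Also: compound exposure lasted 24 h before viability reading; 0% is about no effect.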 In a few lines:
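HepG2-CYP2B6-hCAR cells (2,500/well) were allowed to attach for 5 h, then exposed to compounds with 48 uM CITCO for 24 h at 37C. Viability was read by CellTiter-Fluor fluorescence after 1 h.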

The nature of test [15]: Viability counterscreen for agonist of constitutive androstane receptor (CAR) against the NCATS DSHEA and TCM libraries (AID 1794838).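 Also: HepG2 cells with CYP2B6 reporter and hCAR plus 0.75 µM PK11195 antagonist; 0% is about no effect.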 The gist of the method:
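HepG2-CYP2B6-hCAR cells (2,500/well) attached 5 h, then got compounds plus 0.75 uM PK11195 final. After 24 h at 37C, viability read by CellTiter-Fluor fluorescence (Ex/Em 405/540 nm).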

Each structure is given as a SMILES string. “And” between values parts separate entries of the source, which are not always exact repeats. Equal values may be shown once. Results filed as inconclusive are left out. The source made the active and inactive calls. Unless noted, calls follow the shape of the dose curve; as a rule, active = well fitted curve in the direction sought with a large enough effect; inconclusive = small, poorly fitted or top-dose-only effect, or another doubt; inactive = no such curve, though single readings can be large; an effect the other way counts as inactive or inconclusive.

Sequence of Phospholipid hydroperoxide glutathione peroxidase GPX4 (Homo sapiens) (P36969 whole entry, looked up): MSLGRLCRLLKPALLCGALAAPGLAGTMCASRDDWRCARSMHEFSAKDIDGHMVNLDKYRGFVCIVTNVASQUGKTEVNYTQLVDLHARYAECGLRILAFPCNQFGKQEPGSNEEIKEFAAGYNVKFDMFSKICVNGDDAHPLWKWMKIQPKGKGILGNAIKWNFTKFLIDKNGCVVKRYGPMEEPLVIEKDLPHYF
Sequence of Nicotinamide N-methyltransferase (Homo sapiens) (P40261 whole entry, looked up): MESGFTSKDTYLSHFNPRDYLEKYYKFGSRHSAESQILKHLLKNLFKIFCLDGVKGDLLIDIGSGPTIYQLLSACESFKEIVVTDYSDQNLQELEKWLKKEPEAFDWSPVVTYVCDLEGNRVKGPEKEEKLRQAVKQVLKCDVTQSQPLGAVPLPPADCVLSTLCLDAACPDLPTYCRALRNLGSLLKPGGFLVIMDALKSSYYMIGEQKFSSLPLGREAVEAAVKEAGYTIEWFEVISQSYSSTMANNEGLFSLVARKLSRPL

Consider `CC(=O)OCC(=O)[C@@]1(O)CC[C@H]2[C@@H]3C[C@H](C)C4=CC(=O)C=C[C@]4(C)[C@H]3[C@@H](O)C[C@@]21C`, for which the Potency entry in [1] and in test [2] was “inactive” in each case.
On to `CC1(C)S[C@@H]2[C@H](NC(=O)C(C(=O)O)c3ccsc3)C(=O)N2[C@H]1C(=O)O` (stereo partly specified), for which the Potency result in test [1] and in test [2] was “inactive” each time.
With `OC1COC(OCC2OC(OCCc3ccccc3)C(O)C(O)C2O)C(O)C1O` (stereo unspecified), the activity is -64.8% in [3], 0% in test [5] and 0% in test [6]. Further, in test [4], the activity change, negative = inhibition was 0% [at 29.8 µM]. Moreover, the Potency result in test [1], in test [2], in test [7], in test [8] and in [9] was “inactive” each time.
As for `CC1=CCC(C(C)(C)O)CC1` (stereo unspecified), the outcome in test [10] and in [11] was “inactive” throughout. Moreover, the Potency entry in test [1] and in test [2] was “inactive” each time.
For `CCOc1ccc2c(c1)C(C)=CC(C)(C)N2`, the Potency result in test [1] is “inactive”. Further, the Potency in test [2] was 31.6 µM (active).
Take `NS(=O)(=O)OC[C@@H]1C[C@@H](n2ccc3c(N[C@H]4CCc5ccccc54)ncnc32)C[C@@H]1O`: the activity was -6.43% and -2.13% in [3]; -12% and -2.45% in test [5]; -79.3% and -73.9% in [6]. The activity change, negative = inhibition in test [4] was -2.34% and 2.95%. For the same molecule, the Potency entry in test [1], in [7], in test [12] and in [8] was “inactive” each time.
`N[C@H]1C[C@H]1c1ccc(-c2cccc(O)c2)cc1`: the outcome in test [13] is “inactive”. Further, the Potency entry in test [1], in [2], in test [7], in test [12], in test [8] and in test [9] was “inactive” each time.
In the case of `C[C@H](CCC(=O)O)[C@H]1CC[C@H]2[C@@H]3[C@H](O)C[C@@H]4C[C@H](O)CC[C@]4(C)[C@H]3CC[C@]12C`, the Potency result in test [1] is “inactive”.
For the molecule `COC(F)(F)C(Cl)Cl`, the Potency entry in test [1] and in test [2] was “inactive” each time.
Regarding `CC(C)(O)/C=C1/C(=O)C(C)(C)C(=O)C(C)(C)C1(O)O[C@@H]1O[C@H](COC(=O)c2cc(O)c(O)c(O)c2)[C@@H](O)[C@H](O)[C@H]1O` (stereo partly specified), the values for the activity in test [3], in [5] and in test [6] were -56.9%, -1.53% and -0.785%, respectively. Also, in test [4], the activity change, negative = inhibition is -2.31% [at 19.1 µM]. Moreover, the Potency result in test [1], in [2], in test [8] and in test [9] was “inactive” each time. Further, the Potency in [12] is 0.707 µM (active).
For `COC(=O)CCC(=O)CN`, the Potency entry in test [1] and in test [2] was “inactive” in each case.
Consider `COCC(=O)Nc1cc(Sc2ccccc2)ccc1N=C(NC(=O)OC)NC(=O)OC`, for which the Potency result in test [1] is “inactive”.
In the case of `CC1=C(/C=C/C(C)=C/C=C/C(C)=C/CO)C(C)(C)CCC1`, the outcome in [14], in test [15], in [10] and in test [11] was “inactive” in each case. For the same molecule, in test [1], the Potency result is “inactive”. Moreover, the Potency in [2] is 17.8 µM (active).
Turning to `CC[N+](CC)(CC)CCC(O)(c1ccccc1)C1CCCCC1` (stereo unspecified), the Potency result in test [1] and in [2] was “inactive” throughout.
`CC[N+](C)(C)Cc1ccccc1Br`: the Potency entry in test [1] and in test [2] was “inactive” throughout.
Take `COC(=O)C1=C(C#N)NC(C)=C(C(=O)OC(C)C)C1c1cccc([N+](=O)[O-])c1` (stereo unspecified): the Potency result in test [1] and in test [2] was “inactive” each time.
Consider `C=C(C)[C@@H](C)[C@H]1O[C@]23C[C@]4(CO2)C(CCC2[C@@]5(C)CC[C@H](O[C@@H]6OC[C@H](O)[C@H](O[C@@H]7O[C@H](CO)[C@@H](O)[C@H](O)[C@H]7O)[C@H]6O[C@@H]6O[C@@H](CO)[C@H](O)[C@H]6O)C(C)(C)C5CC[C@]24C)C3[C@@](C)(O)[C@@H]1OC(C)=O` (stereo partly specified), for which the Potency result in test [1] and in [2] was “inactive” throughout. Further, the activity change, negative = inhibition in [7] is 4.34% [at 11.6 µM] (inactive). The activity change, negative = thiol reactive in test [12] was 6.68% [at 11.5 µM] (inactive). In addition, the activity, negative = inhibition in test [8] is 4.88% [at 11.6 µM] (inactive).
